Test results reported in PubChem BioAssay (EPA / NIEHS).
Results filed as inconclusive are left out. Calls of active or inactive are those of the source. The calls were made as follows, unless noted: active = hit-call score of the fitted dose curve at least 0.9, where 1 is the maximum; inactive = score below 0.9.

Experiments:
[1] = ATG_PBREM_CIS: Attagene CIS-FACTORIAL HepG2 Assay for human Phenobarbital-responsive Enhancer Module (PBREM) (AID 2282955); conditions: HepG2 PBREM cis-reporter, Attagene multiplexed transcription; actives raise or lower the signal
Method in brief: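 HepG2 cells transiently transfected with multiple cis-regulated reporter units measure endogenous transcription factor activity; 24 h compound exposure. Reporter mRNA quantified by RT-PCR, fluorescent labelling, HpaI digestion and capillary electrophoresis; bidirectional fit versus DMSO.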

[2] = target: Paired box protein Pax-6 (Homo sapiens) (UniProt P26367); assay: ATG_Pax6_CIS: Attagene CIS-FACTORIAL HepG2 Assay for human Paired Box 6 (PAX6) (AID 2282956); conditions: HepG2 CIS-FACTORIAL PAX6 reporter transcription, RNA readout; actives raise or lower the signal
Sequence of Paired box protein Pax-6 (Homo sapiens) (P26367 whole entry, looked up): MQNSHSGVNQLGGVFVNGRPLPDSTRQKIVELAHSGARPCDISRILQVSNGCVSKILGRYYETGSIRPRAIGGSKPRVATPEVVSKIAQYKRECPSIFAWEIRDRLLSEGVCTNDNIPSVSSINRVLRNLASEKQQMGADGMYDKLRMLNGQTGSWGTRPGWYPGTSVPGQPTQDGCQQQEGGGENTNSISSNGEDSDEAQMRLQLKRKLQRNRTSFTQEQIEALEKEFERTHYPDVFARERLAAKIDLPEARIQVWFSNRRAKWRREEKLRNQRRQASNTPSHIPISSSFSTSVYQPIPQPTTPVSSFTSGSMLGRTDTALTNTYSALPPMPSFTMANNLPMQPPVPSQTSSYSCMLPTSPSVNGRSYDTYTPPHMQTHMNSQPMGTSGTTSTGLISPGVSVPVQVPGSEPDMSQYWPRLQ
Method in brief: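 Readout: reporter transcript fluorescence after RT-PCR and capillary electrophoresis. Cells: HepG2, transiently transfected with cis-regulated MRTUs. Exposure 24 h. Gain or loss of signal fitted bidirectionally relative to DMSO.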

[3] = ATG_PXRE_CIS: Attagene CIS-FACTORIAL HepG2 Assay for human Pregnane X Receptor Element (PXRE) (AID 2282957); conditions: HepG2 Attagene CIS-FACTORIAL PXRE reporter, mRNA; actives raise or lower the signal
Method in brief: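 Endogenous transcription factor activity in HepG2 was gauged through induction of reporter mRNA driven by a cis-regulating promoter element, sampled 24 h post-treatment. Activity was fitted in both directions against DMSO negative control.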

[4] = ATG_PPRE_CIS: Attagene CIS-FACTORIAL HepG2 Assay for human Peroxisome Proliferator-activated Response Element (PPRE) (AID 2282958); conditions: HepG2 PPRE cis-element reporter, Attagene transcription factor profiling; actives raise or lower the signal
Method in brief: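 HepG2 cells are transiently transfected with multiplexed cis-promoter reporter units to report endogenous PPAR activity. After 24 h dosing, reporter mRNA is read by RT-PCR and capillary electrophoresis. Fitting is bidirectional against DMSO.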

[5] = ATG_RORE_CIS: Attagene CIS-FACTORIAL HepG2 Assay for human RAR-related Orphan Receptor Element (RORE) (AID 2282959); conditions: HepG2 Attagene cis-factorial RORE reporter, mRNA; actives raise or lower the signal
Method in brief: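 HepG2 cells carrying transiently transfected cis-regulated reporter units; RORE-driven reporter mRNA quantified 24 h post-dosing by RT-PCR, 6-FAM primer extension, HpaI digestion and capillary electrophoresis. Bidirectional fit versus DMSO.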

[6] = ATG_Sox_CIS: Attagene CIS-FACTORIAL HepG2 Assay for human SRY-box transcription factor (SOX) (AID 2282960); conditions: HepG2 Attagene cis-factorial SOX reporter, mRNA; actives raise or lower the signal
Method in brief: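 HepG2 cells transiently transfected with multiple cis-regulated reporter units, then dosed for 24 h. Reporter mRNA quantified by RT-PCR, fluorescent labelling, HpaI digestion and capillary electrophoresis; bidirectional fit versus DMSO.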

[7] = target: Transcription factor Sp1 (Homo sapiens) (UniProt P08047); assay: ATG_Sp1_CIS: Attagene CIS-FACTORIAL HepG2 Assay for human Specificity Protein 1 (Sp1) (AID 2282961); conditions: HepG2 Sp1 cis-reporter transcription, actives raise or lower the signal
Sequence of Transcription factor Sp1 (Homo sapiens) (P08047 whole entry, looked up): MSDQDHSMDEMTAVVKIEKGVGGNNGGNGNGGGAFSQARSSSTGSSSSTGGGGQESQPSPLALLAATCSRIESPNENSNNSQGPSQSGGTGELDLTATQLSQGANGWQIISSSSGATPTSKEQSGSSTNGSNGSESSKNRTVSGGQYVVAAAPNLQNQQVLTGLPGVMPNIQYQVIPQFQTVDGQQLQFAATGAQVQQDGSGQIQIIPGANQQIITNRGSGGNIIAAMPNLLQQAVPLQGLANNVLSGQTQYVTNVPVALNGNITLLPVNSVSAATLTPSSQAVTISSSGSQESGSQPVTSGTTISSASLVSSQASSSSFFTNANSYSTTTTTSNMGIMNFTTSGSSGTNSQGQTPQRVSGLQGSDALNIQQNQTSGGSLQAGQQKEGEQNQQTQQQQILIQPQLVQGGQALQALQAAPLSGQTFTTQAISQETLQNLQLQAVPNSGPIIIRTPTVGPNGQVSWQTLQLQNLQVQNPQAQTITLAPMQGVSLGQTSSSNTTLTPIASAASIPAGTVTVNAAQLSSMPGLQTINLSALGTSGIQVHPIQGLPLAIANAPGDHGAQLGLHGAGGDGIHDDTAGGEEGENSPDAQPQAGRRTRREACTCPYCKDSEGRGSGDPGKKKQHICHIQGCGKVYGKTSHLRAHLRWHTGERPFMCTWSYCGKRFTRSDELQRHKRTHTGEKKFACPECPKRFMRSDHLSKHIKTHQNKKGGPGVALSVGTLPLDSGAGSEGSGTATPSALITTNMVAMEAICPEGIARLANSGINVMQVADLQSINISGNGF
Method in brief: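 HepG2 cells transiently transfected with multiplexed cis-regulated reporter constructs, chemical exposure 24 h. Reporter mRNA quantified by RT-PCR with capillary electrophoresis; bidirectional fit relative to DMSO.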

[8] = ATG_SREBP_CIS: Attagene CIS-FACTORIAL HepG2 Assay for human Sterol Regulatory Element Binding (SREBP) (AID 2282962); conditions: HepG2 Attagene cis-factorial SREBP reporter, mRNA; actives raise or lower the signal
Method in brief: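 Readout: fluorescent reporter-transcript peaks resolved by capillary electrophoresis after RT-PCR. Cells were human HepG2 carrying transfected cis-promoter reporter constructs, dosed for 24 h. Gain or loss of signal was fitted against DMSO controls.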

[9] = target: Signal transducer and activator of transcription 3 (Homo sapiens) (UniProt P40763); assay: ATG_STAT3_CIS: Attagene CIS-FACTORIAL HepG2 Assay for human Signal Transducer and Activator of Transcription 3 (STAT3) (AID 2282963); conditions: HepG2, Attagene cis-factorial STAT3 reporter transcription; actives raise or lower the signal
Sequence of Signal transducer and activator of transcription 3 (Homo sapiens) (P40763 whole entry, looked up): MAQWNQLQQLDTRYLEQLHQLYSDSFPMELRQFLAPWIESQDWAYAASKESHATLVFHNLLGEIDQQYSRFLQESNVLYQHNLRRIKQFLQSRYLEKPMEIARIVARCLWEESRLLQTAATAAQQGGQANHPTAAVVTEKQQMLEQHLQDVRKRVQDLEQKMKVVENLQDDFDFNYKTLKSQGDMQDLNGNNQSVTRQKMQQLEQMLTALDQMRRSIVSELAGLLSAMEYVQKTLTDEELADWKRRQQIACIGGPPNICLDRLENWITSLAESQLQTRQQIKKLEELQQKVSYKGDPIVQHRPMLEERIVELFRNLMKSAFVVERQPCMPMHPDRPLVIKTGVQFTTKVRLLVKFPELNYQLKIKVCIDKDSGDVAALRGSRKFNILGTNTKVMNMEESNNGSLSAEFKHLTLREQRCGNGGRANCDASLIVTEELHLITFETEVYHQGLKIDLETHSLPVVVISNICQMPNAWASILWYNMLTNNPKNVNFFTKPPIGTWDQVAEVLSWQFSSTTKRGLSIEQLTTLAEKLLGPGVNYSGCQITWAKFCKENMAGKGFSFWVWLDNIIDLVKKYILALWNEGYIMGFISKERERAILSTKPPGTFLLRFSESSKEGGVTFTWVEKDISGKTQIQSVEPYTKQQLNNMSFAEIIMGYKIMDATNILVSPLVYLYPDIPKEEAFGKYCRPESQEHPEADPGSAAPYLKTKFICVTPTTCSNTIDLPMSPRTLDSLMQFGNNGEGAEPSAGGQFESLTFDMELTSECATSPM
Method in brief: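 Uses human liver HepG2 transiently carrying cis-regulated reporter transcription units. Following 24 h dosing, reporter mRNA induction was detected by RT-PCR and capillary electrophoresis, analysed bidirectionally versus DMSO.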

[10] = ATG_TA_CIS: Attagene CIS-FACTORIAL HepG2 Assay for human TA Basal Promoter (AID 2282964); conditions: HepG2 Attagene CIS-factorial TA basal promoter reporter; actives raise or lower the signal
Method in brief: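 Transient MRTU transfection of HepG2 preceded 24 h compound exposure. Reporter mRNA levels were then read by RT-PCR with capillary electrophoresis, and this background-control endpoint was fitted bidirectionally to DMSO.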

[11] = ATG_TCF_b_cat_CIS: Attagene CIS-FACTORIAL HepG2 Assay for human T-Cell-Factor with beta-catenin (TCF/b-cat) (AID 2282965); conditions: HepG2 TCF/beta-catenin cis-reporter transcription, actives raise or lower the signal
Method in brief: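 HepG2 cells transiently transfected with multiple cis-promoter-regulated reporter transcription units, so endogenous transcription factor activity is measured. Reporter mRNA read 24 hours after dosing by RT-PCR, fluorescent labelling and capillary electrophoresis; bidirectional fitting against DMSO.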

[12] = ATG_TAL_CIS: Attagene CIS-FACTORIAL HepG2 Assay for human TAL Basal Promoter (AID 2282966); conditions: HepG2 Attagene cis-factorial TAL promoter reporter; actives raise or lower the signal;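 also: background control endpoint measuring basal TAL promoter reporter mRNA not a specific factor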
Method in brief: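 Endogenous transcription-factor activity is sensed in HepG2 cells through transfected cis-promoter reporter constructs. After 24 h dosing, reporter transcripts are quantified by RT-PCR and capillary electrophoresis. Gain or loss of signal is fitted relative to DMSO.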

[13] = ATG_TGFb_CIS: Attagene CIS-FACTORIAL HepG2 Assay for human Transforming Growth Factor (TGF) (AID 2282967); conditions: HepG2 Attagene CIS TGFb reporter, mRNA transcription; actives raise or lower the signal
Method in brief: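 After a 24-hour incubation with compound, transfected HepG2 cells were lysed for RNA; reporter cDNA was amplified, fluorescently end-labeled and separated by CE. DMSO served as baseline for bidirectional fits.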

[14] = ATG_VDRE_CIS: Attagene CIS-FACTORIAL HepG2 Assay for human Vitamin D Receptor Element (VDRE) (AID 2282968); conditions: HepG2 VDRE cis-reporter transcription, actives raise or lower the signal
Method in brief: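 Transfected HepG2 reporter cells, chemical treatment 24 h. RNA isolated, cDNA amplified with reporter-specific primers, products analysed by capillary electrophoresis. Endpoint fitted in both directions versus DMSO.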

[15] = target: X-box-binding protein 1 (Homo sapiens) (UniProt P17861); assay: ATG_Xbp1_CIS: Attagene CIS-FACTORIAL HepG2 Assay for human X-box Binding Protein 1 (XBP1) (AID 2282972); conditions: HepG2 XBP1 cis-element reporter, Attagene multiplex; actives raise or lower the signal
Sequence of X-box-binding protein 1 (Homo sapiens) (P17861 whole entry, looked up, the tested form may be a part): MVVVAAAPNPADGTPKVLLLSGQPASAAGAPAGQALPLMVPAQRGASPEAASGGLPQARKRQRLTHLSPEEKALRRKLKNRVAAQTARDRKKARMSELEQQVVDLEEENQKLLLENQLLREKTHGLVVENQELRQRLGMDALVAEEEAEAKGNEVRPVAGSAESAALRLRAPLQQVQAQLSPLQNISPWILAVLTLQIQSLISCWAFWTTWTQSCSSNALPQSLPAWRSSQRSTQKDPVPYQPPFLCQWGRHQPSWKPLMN
Method in brief: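 Read-out: fluorescent reporter mRNA fragments resolved by capillary electrophoresis after RT-PCR. Human HepG2 liver cells carried transfected cis-promoter reporter units and were exposed to chemicals for 24 hours. Gain or loss of signal fitted relative to DMSO baseline.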

[16] = ATG_M_19_TRANS: Attagene TRANS-FACTORIAL HepG2 Assay for M19 Transcription Factor (Internal Marker) (AID 2282974; active = hit-call score of the fitted dose curve at least 0.9, where 1 is the maximum); conditions: HepG2 Attagene TRANS-FACTORIAL M19 internal marker reporter
Method in brief: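 HepG2 transiently transfected with GAL4-UAS multiplex reporter constructs, exposed 24 h; reporter RNA quantified by RT-PCR, 6-FAM labeling, HpaI digestion and capillary electrophoresis; internal background marker fitted upward versus DMSO.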

[17] = target: Estrogen receptor (Homo sapiens) (UniProt P03372); assay: ATG_ERa_TRANS: Attagene TRANS-FACTORIAL HepG2 Assay for human Estrogen Receptor alpha (ERa) (AID 2282970; active = hit-call score of the fitted dose curve at least 0.9, where 1 is the maximum); conditions: HepG2 Attagene TRANS ERa GAL4 reporter, mRNA
Sequence of Estrogen receptor (Homo sapiens) (P03372 whole entry, looked up, the tested form may be a part): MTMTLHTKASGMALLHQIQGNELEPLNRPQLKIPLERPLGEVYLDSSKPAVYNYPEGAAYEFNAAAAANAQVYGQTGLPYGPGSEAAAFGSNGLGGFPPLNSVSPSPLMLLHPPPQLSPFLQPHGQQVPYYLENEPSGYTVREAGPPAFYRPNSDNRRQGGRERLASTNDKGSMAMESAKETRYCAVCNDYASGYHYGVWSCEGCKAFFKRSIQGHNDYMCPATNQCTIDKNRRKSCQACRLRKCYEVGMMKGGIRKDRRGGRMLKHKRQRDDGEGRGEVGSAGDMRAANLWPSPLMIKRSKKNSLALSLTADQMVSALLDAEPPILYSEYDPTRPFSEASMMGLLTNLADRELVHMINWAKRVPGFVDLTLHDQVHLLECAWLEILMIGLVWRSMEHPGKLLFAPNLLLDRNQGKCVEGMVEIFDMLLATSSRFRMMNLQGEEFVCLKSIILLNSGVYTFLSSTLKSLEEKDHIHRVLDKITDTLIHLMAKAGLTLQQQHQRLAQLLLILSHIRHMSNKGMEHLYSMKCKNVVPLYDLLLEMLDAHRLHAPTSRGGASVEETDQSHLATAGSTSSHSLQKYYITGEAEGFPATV
Method in brief: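 Transfected HepG2 cells carrying GAL4-UAS-driven reporter units were dosed for 24 hours. Total RNA was reverse-transcribed, reporter sequences PCR-amplified, FAM-labelled, HpaI-digested and resolved by capillary electrophoresis. Increases over DMSO control defined activity.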

[18] = target: Androgen receptor (Homo sapiens) (UniProt P10275); assay: ATG_AR_TRANS: Attagene TRANS-FACTORIAL HepG2 Assay for human Androgen Receptor (AR) (AID 2282973; active = hit-call score of the fitted dose curve at least 0.9, where 1 is the maximum); conditions: HepG2 Attagene TRANS-FACTORIAL AR reporter transcription
Sequence of Androgen receptor (Homo sapiens) (P10275 whole entry, looked up, the tested form may be a part): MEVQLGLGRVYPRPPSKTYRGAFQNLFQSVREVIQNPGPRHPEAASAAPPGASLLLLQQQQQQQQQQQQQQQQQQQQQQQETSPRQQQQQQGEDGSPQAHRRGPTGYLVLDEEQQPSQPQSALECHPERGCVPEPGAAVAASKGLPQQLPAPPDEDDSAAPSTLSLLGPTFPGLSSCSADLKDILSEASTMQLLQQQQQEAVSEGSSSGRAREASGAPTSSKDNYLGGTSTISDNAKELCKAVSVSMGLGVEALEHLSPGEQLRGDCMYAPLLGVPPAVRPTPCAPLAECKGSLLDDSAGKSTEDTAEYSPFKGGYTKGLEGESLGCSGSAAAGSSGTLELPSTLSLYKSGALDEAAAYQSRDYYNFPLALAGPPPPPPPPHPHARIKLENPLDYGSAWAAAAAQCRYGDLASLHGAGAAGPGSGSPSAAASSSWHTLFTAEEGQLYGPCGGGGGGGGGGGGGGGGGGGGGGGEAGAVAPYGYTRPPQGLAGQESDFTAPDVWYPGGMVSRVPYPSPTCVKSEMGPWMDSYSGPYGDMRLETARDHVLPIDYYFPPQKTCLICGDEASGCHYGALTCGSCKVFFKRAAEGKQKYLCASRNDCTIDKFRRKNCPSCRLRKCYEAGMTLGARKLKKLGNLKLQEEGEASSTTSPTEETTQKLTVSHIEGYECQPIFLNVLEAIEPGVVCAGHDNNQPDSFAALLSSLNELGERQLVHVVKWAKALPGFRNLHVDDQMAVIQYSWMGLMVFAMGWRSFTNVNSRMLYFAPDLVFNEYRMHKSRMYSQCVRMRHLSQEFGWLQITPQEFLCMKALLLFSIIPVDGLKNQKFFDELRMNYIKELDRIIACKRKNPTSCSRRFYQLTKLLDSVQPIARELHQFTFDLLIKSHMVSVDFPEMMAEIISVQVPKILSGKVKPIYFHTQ
Method in brief: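 Transfected HepG2, 24 h treatment, chimeric NR-Gal4 driving GAL4-UAS reporters. mRNA induction by RT-PCR/capillary electrophoresis fluorescence; DMSO as negative control and baseline.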

[19] = target: Steroid hormone receptor ERR1 (Homo sapiens) (UniProt P11474); assay: ATG_ERRa_TRANS: Attagene TRANS-FACTORIAL HepG2 Assay for human Estrogen-Related Receptor alpha (ERRa) (AID 2282971; active = hit-call score of the fitted dose curve at least 0.9, where 1 is the maximum); conditions: HepG2 Attagene TRANS reporter, ERRa transactivation
Sequence of Steroid hormone receptor ERR1 (Homo sapiens) (P11474 whole entry, looked up, the tested form may be a part): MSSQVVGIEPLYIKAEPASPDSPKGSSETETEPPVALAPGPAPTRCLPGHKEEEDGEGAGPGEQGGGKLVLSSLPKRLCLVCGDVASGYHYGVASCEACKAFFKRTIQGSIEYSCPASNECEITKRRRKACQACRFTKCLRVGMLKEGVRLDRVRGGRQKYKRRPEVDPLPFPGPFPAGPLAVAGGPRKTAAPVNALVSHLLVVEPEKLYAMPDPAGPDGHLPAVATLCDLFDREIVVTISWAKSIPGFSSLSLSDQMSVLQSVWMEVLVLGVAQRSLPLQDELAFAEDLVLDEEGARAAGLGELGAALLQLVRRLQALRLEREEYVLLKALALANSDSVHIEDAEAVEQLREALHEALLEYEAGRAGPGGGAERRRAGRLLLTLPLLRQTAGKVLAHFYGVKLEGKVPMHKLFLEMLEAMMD
Method in brief: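 HepG2 cells were transiently transfected with multiple GAL4-UAS reporter units, then dosed with compound for 24 h. Total RNA was reverse-transcribed, reporter cDNA PCR-amplified and fluorescently labelled, and fragments resolved by capillary electrophoresis; induction was compared with DMSO.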

[20] = target: Nuclear receptor subfamily 1 group I member 3 (Homo sapiens) (UniProt Q14994); assay: ATG_CAR_TRANS: Attagene TRANS-FACTORIAL HepG2 Assay for human Constitutive Androstane Receptor (CAR) (AID 2282969; active = hit-call score of the fitted dose curve at least 0.9, where 1 is the maximum;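 also: activators raise reporter mRNA above DMSO so AC50 marks induction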); conditions: HepG2 Attagene TRANS-FACTORIAL CAR reporter
Sequence of Nuclear receptor subfamily 1 group I member 3 (Homo sapiens) (Q14994 whole entry, looked up, the tested form may be a part): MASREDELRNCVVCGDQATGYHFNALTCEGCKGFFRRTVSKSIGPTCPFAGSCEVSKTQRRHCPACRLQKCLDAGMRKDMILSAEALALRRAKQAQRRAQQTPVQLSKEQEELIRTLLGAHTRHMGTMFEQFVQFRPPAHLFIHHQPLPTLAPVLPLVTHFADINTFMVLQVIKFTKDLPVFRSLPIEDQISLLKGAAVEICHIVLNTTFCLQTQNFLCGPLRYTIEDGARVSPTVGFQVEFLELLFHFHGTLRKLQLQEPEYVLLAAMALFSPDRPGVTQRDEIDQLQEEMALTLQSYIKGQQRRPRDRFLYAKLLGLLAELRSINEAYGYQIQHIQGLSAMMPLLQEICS
Method in brief: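 Steps: transient transfection of HepG2 with multiple GAL4-UAS reporter units; 24 h compound incubation; RNA isolation, RT-PCR, 6-FAM primer extension, HpaI digest; capillary electrophoresis. Gain-of-signal relative to DMSO negative control.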

Measured: AC50

Clc1nc(Cl)nc(Nc2ccccc2Cl)n1
active: [3] 39.7 µM | [4] 18.7 µM
not listed: [17] | [18] | [19] | [20]
inactive: all other assays above

COCC(C)N(C(=O)CCl)c1c(C)csc1C (stereo unspecified)
active: [3] 1.06 µM | [8] 5.88 µM | [14] 1.84 µM
not listed: [1] | [16] | [18] | [19] | [20]
inactive: all other assays above

COc1ccc(-c2ccccc2)cc1NNC(=O)OC(C)C
active: [1] 15.9 µM | [3] 3.69 µM | [8] 15.2 µM | [14] 7.63 µM | [15] 50 µM
not listed: [4] | [16] | [19] | [20]
inactive: all other assays above

OC(c1ccc(Cl)cc1)(c1ccc(Cl)cc1)C(Cl)(Cl)Cl
active: [3] 2.86 µM
not listed: [5] | [16] | [18] | [20]
inactive: all other assays above

CN/C(=N\[N+](=O)[O-])NCc1cnc(Cl)s1
not listed: [4] | [16] | [18] | [19]
inactive: all other assays above

Cn1c(-c2ccccc2)cc(-c2ccccc2)[n+]1C
not listed: [4] | [18] | [20]
inactive: all other assays above
